Measurements: the supplement of paper PMC5641865, “A screen for kinase inhibitors identifies antimicrobial imidazopyridine aminofurazans as specific inhibitors of the Listeria monocytogenes PASTA kinase PrkA” (The Journal of Biological Chemistry, 2017)
± gives the standard deviation of the averaged measurements.

These molecules were tested on Listeria monocytogenes 10403S (assay: growth inhibition relative to ceftriaxone-alone control; higher = stronger potentiation of ceftriaxone growth inhibition). Conditions: 10 µM; ceftriaxone 1 ug/ml; 12 h.
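Note: End-point A600 read in BHI broth at 37 °C with 2% DMSO, inhibition computed as (1 − OD with compound plus ceftriaxone ÷ OD with ceftriaxone only) × 100.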

Row | SMILES | growth inhibition [%]
1 | Cc1ccc(NC(=O)CC2CC2)cc1-c1ccc(C(=O)NCC2CC2)cc1 | -0.462 ± 0.33
2 | CN(C)c1cc2c(Nc3ccc4nc(Cc5ccccc5)[nH]c4c3)ncnc2cn1 | -14.1 ± 8.1
3 | NS(=O)(=O)c1ccc(-c2ccc3c(NC(=O)C4CC4)n[nH]c3c2)cc1 | -10.8 ± 16
4 | O=C(Nc1n[nH]c2nc(-c3ccco3)ccc12)C1CC1 | 0.454 ± 0.64
5 | CCCS(=O)(=O)Nc1ccc(F)c(C(=O)c2c[nH]c3ncc(Cl)cc23)c1F | 24.2 ± 22
6 | Cc1cc(Nc2cc(CN3CCOCC3)c3nc(C)c(Cc4ccc(Cl)cc4F)n3n2)n[nH]1 | 12 ± 6.8
7 | c1cncc(CN2CCC(n3ncc4c(N5CCOCC5)nc(-c5ccc6[nH]ccc6c5)nc43)CC2)c1 | 37.1 ± 17
8 | Cc1cnc(Nc2ccc(N3CCN(C)CC3)cc2)nc1Nc1cccc(S(=O)(=O)NC(C)(C)C)c1 | 42.3 ± 24
9 | NS(=O)(=O)c1ccc(N/N=C2\C(=O)Nc3ccc4ncccc4c32)cc1 | -6.48 ± 3.8
10 | O=c1c(O)c(-c2ccc(O)c(O)c2)oc2cc(O)cc(O)c12 [Quercetin (Sophoretin)] | 20.4 ± 13
11 | COc1cc2c(cc1Nc1nc(Nc3ccsc3C(N)=O)c3cc[nH]c3n1)N(C(=O)CN(C)C)CCC2 | -0.422 ± 3.1
12 | CN1CCN(Cc2ccc(-c3cc4ncnc(Nc5ccc(OCc6cccc(F)c6)c(Cl)c5)c4s3)o2)CC1 | 3 ± 2.7
13 | Cc1cc(C)c(/C=C2\C(=O)Nc3ccccc32)[nH]1 [Semaxanib (SU5416)] | -4.38 ± 12
14 | COC(=O)c1cncc(/C=C/c2c(C)cc(O)cc2C)c1 | -6.45 ± 1.7
15 | CS(=O)(=O)CCNCc1ccc(-c2ccc3ncnc(Nc4ccc(OCc5ccccc5)c(Cl)c4)c3c2)o1 | -9.81 ± 12
16 | Cc1nc(Nc2ncc(C(=O)Nc3c(C)cccc3Cl)s2)cc(N2CCN(CCO)CC2)n1 | 32 ± 20
17 | CCS(=O)(=O)c1ccc(OC)c(Nc2nccc(N(C)c3ccc4c(C)n[nH]c4c3)n2)c1 | 0.981 ± 2.5
18 | Cc1cc(CN2CCN(c3c(Br)cnc4nc(-c5ccc(N6CCN(C)CC6)cc5)[nH]c34)CC2)no1 | 40.4 ± 40
19 | O=C1NC(=O)C(c2ccc(Cl)cc2)=C1Nc1ccc(Cl)c(C(=O)O)c1 | 6.2 ± 5.4
20 | CN(C)Cc1cccc(N=C(c2ccccc2)c2c(O)[nH]c3cc(C(=O)N(C)C)ccc23)c1 | 26.5 ± 1.6

Row | SMILES | growth inhibition [%]
21 | COc1ccc(-c2cc3c(C)nc(N)nc3n([C@H]3CC[C@H](OCCO)CC3)c2=O)cn1 | 12.2 ± 9.5
22 | O=c1cc(N2CCOCC2)oc2c(-c3cccc4c3sc3ccccc34)cccc12 | 26.2 ± 7
23 | NCc1ccc(-c2nc(-c3ccc(Cl)c(O)c3)c(-c3ccncc3)[nH]2)cc1 | -9.88 ± 15
24 | CCn1c(N)c(C(=O)NC)c(=O)c2ccc(C#CC(C)(O)COC)nc21 (centres undefined) | 2.07 ± 6.6
25 | COc1cc(Nc2ncc(F)c(Nc3ccc4c(n3)N(COP(=O)(O)O)C(=O)C(C)(C)O4)n2)cc(OC)c1OC | 10.1 ± 12
26 | CCC(=O)N1CCN(c2ccc(-n3c(=O)ccc4cnc5ccc(-c6cnc7ccccc7c6)cc5c43)cc2C(F)(F)F)CC1 [Torin 1] | -4.1 ± 10
27 | CCCN1CCCC(c2ccc(Nc3nc(Nc4cc(F)ccc4C(N)=O)c4cc[nH]c4n3)c(OC)c2)C1 (centres undefined) | 1.46 ± 6.2
28 | CC(C)NC[C@@H](C(=O)N1CCN(c2ncnc3c2[C@H](C)C[C@H]3O)CC1)c1ccc(Cl)cc1 | 23.5 ± 8.6
29 | O=C1NC(=O)C(c2ccccc2[N+](=O)[O-])=C1Nc1ccc(O)c(Cl)c1 | 52.5 ± 49
30 | COc1cc2ncnc(Nc3ccc(O)c(Br)c3)c2cc1OC | 13.4 ± 5.2
31 | CNC(=O)Nc1ccc(-c2nc(N3CC4CCC(C3)O4)c3cnn(C4CCC5(CC4)OCCO5)c3n2)cc1 | 7.7 ± 6.6
32 | Cc1ccc(NC(=O)c2cccc(N(C)C)c2)cc1NC(=O)c1ccc(O)cc1 | 29.5 ± 12
33 | NC1(Cc2ccc(Cl)cc2)CCN(c2ncnc3[nH]ccc23)CC1 | 35 ± 20
34 | Cc1c(NC(=O)OC[C@@H]2COCCN2)cn2ncnc(Nc3ccc4c(cnn4Cc4cccc(F)c4)c3)c12 | 44.1 ± 20
35 | CCCCCCCCCCCCc1ccc(S(=O)(=O)Nc2nncs2)cc1 | 93.5 ± 11
36 | CN1CCN(CCOc2cc(OC3CCOCC3)c3c(Nc4c(Cl)ccc5c4OCO5)ncnc3c2)CC1 [Saracatinib (AZD0530)] | -2.45 ± 20
37 | O=C(O)c1ccc2c(c1)nc(Nc1cccc(Cl)c1)c1ccncc12 [CX-4945 (Silmitasertib)] | 76.2 ± 9.6
38 | CCCCOc1c(C(=O)c2c(F)cc(C)cc2F)c[nH]c2nncc1-2 | -6.78 ± 8.6
39 | Nc1cc(C(F)(F)F)c(-c2cc(N3CCOCC3)nc(N3CCOCC3)n2)cn1 | 47 ± 35
